Test results published in PubChem BioAssay (NCATS).
Results filed as inconclusive are left out. Where a call stands in place of a potency, no number is given. Active and inactive are the calls of the source. Calls follow the shape of the dose curve; as a rule, active = well fitted inhibition curve with a large enough effect; inconclusive = small, poorly fitted or top-dose-only effect; inactive = flat fitted curve, though single readings scatter.

Target: Voltage-gated inwardly rectifying potassium channel KCNH2 (Homo sapiens) (UniProt Q12809)
Sequence (Q12809 whole entry, looked up): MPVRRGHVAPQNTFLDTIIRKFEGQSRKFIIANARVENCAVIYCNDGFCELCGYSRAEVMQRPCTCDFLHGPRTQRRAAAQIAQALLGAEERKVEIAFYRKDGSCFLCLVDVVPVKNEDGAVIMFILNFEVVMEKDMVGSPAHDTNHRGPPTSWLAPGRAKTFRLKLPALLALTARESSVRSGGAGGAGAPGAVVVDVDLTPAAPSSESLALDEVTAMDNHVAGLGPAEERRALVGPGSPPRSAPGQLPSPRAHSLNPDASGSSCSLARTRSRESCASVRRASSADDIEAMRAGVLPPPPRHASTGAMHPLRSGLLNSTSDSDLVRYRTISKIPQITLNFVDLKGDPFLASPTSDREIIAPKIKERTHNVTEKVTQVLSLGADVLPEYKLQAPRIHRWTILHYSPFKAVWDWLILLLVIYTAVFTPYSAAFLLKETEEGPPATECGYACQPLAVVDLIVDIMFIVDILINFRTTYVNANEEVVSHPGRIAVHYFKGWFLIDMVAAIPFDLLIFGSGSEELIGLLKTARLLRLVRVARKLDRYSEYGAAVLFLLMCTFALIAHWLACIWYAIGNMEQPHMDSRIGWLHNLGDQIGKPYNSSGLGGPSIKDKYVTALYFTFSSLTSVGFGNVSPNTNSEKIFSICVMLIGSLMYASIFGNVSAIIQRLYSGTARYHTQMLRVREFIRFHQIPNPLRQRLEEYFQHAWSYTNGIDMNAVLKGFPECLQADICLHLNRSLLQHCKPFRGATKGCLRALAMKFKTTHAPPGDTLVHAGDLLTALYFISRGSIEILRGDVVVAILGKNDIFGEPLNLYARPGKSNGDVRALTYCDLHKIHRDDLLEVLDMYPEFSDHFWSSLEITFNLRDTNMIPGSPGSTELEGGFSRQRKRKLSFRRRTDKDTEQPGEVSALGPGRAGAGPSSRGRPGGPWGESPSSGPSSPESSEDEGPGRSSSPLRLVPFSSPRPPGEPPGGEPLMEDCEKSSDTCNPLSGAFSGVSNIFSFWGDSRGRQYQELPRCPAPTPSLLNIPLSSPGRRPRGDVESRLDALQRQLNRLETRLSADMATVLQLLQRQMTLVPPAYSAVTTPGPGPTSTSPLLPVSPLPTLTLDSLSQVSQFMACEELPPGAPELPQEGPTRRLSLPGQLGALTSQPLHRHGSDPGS
Experiment: qHTS Assay for Small Molecule Inhibitors of the Human hERG Channel Activity (AID 588834);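 also: lower thallium flux fluorescence means stronger hERG block; nearly all actives have a fitted effect of over 50% in size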
Conditions: U2OS BacMam hERG, FluxOR thallium flux fluorescence; series mostly up to 46.1 µM
How it was run: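 Concentration-response qHTS measuring drop in thallium-sensitive dye signal. U2OS cells carrying BacMam hERG; compound exposure ~10 min, then stimulation buffer and 2 min read at 1 sec intervals.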
Potency is read from the fitted curve at half-maximal effect.

SMILES	Potency
CN(N=O)c1cc(O)ccc1O	inactive
C[N+]1(C)CCOC(O)(c2ccc(-c3ccc(C4(O)C[N+](C)(C)CCO4)cc3)cc2)C1 (stereo unspecified)	inactive
CCCN1CCCC2Cc3[nH]ncc3CC21 (stereo unspecified)	inactive
CN1[C@H]2CC[C@@H]1[C@@H](C(=O)O)[C@@H](OC(=O)c1ccccc1)C2	inactive
N[C@@]1(C(=O)O)CC[C@@H](C(=O)O)C1	inactive
NNC(=O)c1ccc(O)cc1	inactive
CN(N=O)c1ccc(O)c(O)c1	inactive
CCCn1c(C)c(C(=O)c2ccc3ccccc3c2)c2ccccc21	6.31 µM (active)
C[C@@H]([C@H](O)c1ccccc1)N(C)C	inactive
CC(=O)O[C@H]1C[C@H](O[C@H]2[C@@H](O)C[C@H](O[C@H]3[C@@H](O)C[C@H](OC4CC[C@@]5(C)[C@H](CC[C@@H]6[C@@H]5CC[C@]5(C)[C@@H](C7=CC(=O)OC7)CC[C@]65O)C4)O[C@@H]3C)O[C@@H]2C)O[C@H](C)[C@H]1O[C@@H]1O[C@H](CO)[C@@H](O)[C@H](O)[C@H]1O (stereo partly specified)	inactive
CC(=O)NBr	inactive
CC(=O)[C@H]1CC[C@H]2[C@@H]3CC[C@@H]4C[C@H](O)CC[C@]4(C)[C@H]3CC[C@]12C	inactive
CC(C)(O)[C@@H]1[C@H]2OC(=O)[C@@H]1[C@]1(O)C[C@H]3O[C@]34C(=O)O[C@H]2[C@]14C	inactive
CCN(CCCl)Cc1ccccc1Br	inactive
CP(=O)(O)C1=CCNCC1	inactive
CC(=O)O[C@H]1CC[C@@]2(C)C(=CC[C@@H]3[C@@H]2CC[C@]2(C)C(=O)CC[C@@H]32)C1	inactive
